{"source": "paper PMC5540273", "about": "(PLoS ONE, 2017);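 also: KINOMEscan kinase panel screen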", "conditions_in_all_cases": "concentration: 1 μM,replicates: in singlicate; n = 1", "key": {"[1]": {"system": "WNK1"}, "[2]": {"system": "WNK2"}, "[3]": {"system": "WNK3"}, "[4]": {"system": "WNK4"}, "[5]": {"system": "T1, YANK1", "T1 construct": "gene STK32A"}, "[6]": {"system": "T2, YANK2", "T2 construct": "gene STK32B"}, "[7]": {"system": "T3, YANK3", "T3 construct": "gene STK32C"}, "[8]": {"system": "T4, YES", "T4 construct": "gene YES1"}, "[9]": {"system": "T5, YSK1", "T5 construct": "gene STK25"}, "[10]": {"system": "T6, YSK4", "T6 construct": "gene MAP3K19"}}, "data": [{"molecule": "COC(=O)Nc1nc2cc(Oc3ccc(NC(=O)Nc4cc(C(F)(F)F)ccc4Cl)cc3)ccc2[nH]1.Cl", "note": "[GW697465]", "values": [{"measurement": "%Inh", "setting": "[1]", "value": 8, "unit": "%"}, {"measurement": "%Inh", "setting": "[2]", "value": 11, "unit": "%"}, {"measurement": "%Inh", "setting": "[3]", "value": 49, "unit": "%"}, {"measurement": "%Inh", "setting": "[4]", "value": 48, "unit": "%"}, {"measurement": "%Inh", "setting": "[5]", "value": 0, "unit": "%"}, {"measurement": "%Inh", "setting": "[6]", "value": 0, "unit": "%"}, {"measurement": "%Inh", "setting": "[7]", "value": 13, "unit": "%"}, {"measurement": "%Inh", "setting": "[8]", "value": 29, "unit": "%"}, {"measurement": "%Inh", "setting": "[9]", "value": 4, "unit": "%"}, {"measurement": "%Inh", "setting": "[10]", "value": 84, "unit": "%"}]}, {"molecule": "CNC(=O)c1ccccc1Nc1nc(Nc2cccc(CS(C)(=O)=O)c2)ncc1C.O=CO", "note": "[GSK1520489]", "values": [{"measurement": "%Inh", "setting": "[1]", "value": 9, "unit": "%"}, {"measurement": "%Inh", "setting": "[2]", "value": 79, "unit": "%"}, {"measurement": "%Inh", "setting": "[3]", "value": 65, "unit": "%"}, {"measurement": "%Inh", "setting": "[4]", "value": 29, "unit": "%"}, {"measurement": "%Inh", "setting": "[5]", "value": 44, "unit": "%"}, {"measurement": "%Inh", "setting": "[6]", "value": 0, "unit": "%"}, {"measurement": "%Inh", "setting": "[7]", "value": 0, "unit": "%"}, {"measurement": "%Inh", "setting": "[8]", "value": 99.8, "unit": "%"}, {"measurement": "%Inh", "setting": "[9]", "value": 45, "unit": "%"}, {"measurement": "%Inh", "setting": "[10]", "value": 99.8, "unit": "%"}]}, {"molecule": "O=C(Nc1cccc(C(F)(F)F)c1)c1cccc(Oc2ccc3nccn3n2)c1", "values": [{"measurement": "%Inh", "setting": "[1]", "value": 16, "unit": "%"}, {"measurement": "%Inh", "setting": "[2]", "value": 0, "unit": "%"}, {"measurement": "%Inh", "setting": "[3]", "value": 26, "unit": "%"}, {"measurement": "%Inh", "setting": "[4]", "value": 15, "unit": "%"}, {"measurement": "%Inh", "setting": "[5]", "value": 0, "unit": "%"}, {"measurement": "%Inh", "setting": "[6]", "value": 0, "unit": "%"}, {"measurement": "%Inh", "setting": "[7]", "value": 30, "unit": "%"}, {"measurement": "%Inh", "setting": "[8]", "value": 0, "unit": "%"}, {"measurement": "%Inh", "setting": "[9]", "value": 0, "unit": "%"}, {"measurement": "%Inh", "setting": "[10]", "value": 77, "unit": "%"}]}, {"molecule": "c1ccc(Oc2ccc(Nc3ccnc4ccc(-c5ccccn5)cc34)cc2)cc1", "note": "[GW407034]", "values": [{"measurement": "%Inh", "setting": "[1]", "value": 20, "unit": "%"}, {"measurement": "%Inh", "setting": "[2]", "value": 25, "unit": "%"}, {"measurement": "%Inh", "setting": "[3]", "value": 20, "unit": "%"}, {"measurement": "%Inh", "setting": "[4]", "value": 51, "unit": "%"}, {"measurement": "%Inh", "setting": "[5]", "value": 12, "unit": "%"}, {"measurement": "%Inh", "setting": "[6]", "value": 0, "unit": "%"}, {"measurement": "%Inh", "setting": "[7]", "value": 30, "unit": "%"}, {"measurement": "%Inh", "setting": "[8]", "value": 55, "unit": "%"}, {"measurement": "%Inh", "setting": "[9]", "value": 0, "unit": "%"}, {"measurement": "%Inh", "setting": "[10]", "value": 7, "unit": "%"}]}, {"molecule": "CS(=O)(=O)Nc1ccc(-c2ccnc3[nH]ccc23)cc1", "note": "[GSK993273]", "values": [{"measurement": "%Inh", "setting": "[1]", "value": 13, "unit": "%"}, {"measurement": "%Inh", "setting": "[2]", "value": 14, "unit": "%"}, {"measurement": "%Inh", "setting": "[3]", "value": 9, "unit": "%"}, {"measurement": "%Inh", "setting": "[4]", "value": 0, "unit": "%"}, {"measurement": "%Inh", "setting": "[5]", "value": 12, "unit": "%"}, {"measurement": "%Inh", "setting": "[6]", "value": 0, "unit": "%"}, {"measurement": "%Inh", "setting": "[7]", "value": 20, "unit": "%"}, {"measurement": "%Inh", "setting": "[8]", "value": 8, "unit": "%"}, {"measurement": "%Inh", "setting": "[9]", "value": 51, "unit": "%"}, {"measurement": "%Inh", "setting": "[10]", "value": 96.5, "unit": "%"}]}, {"molecule": "CCn1c(-c2nonc2N)nc2cncc(Br)c21", "note": "[SB-738004]", "values": [{"measurement": "%Inh", "setting": "[1]", "value": 0, "unit": "%"}, {"measurement": "%Inh", "setting": "[2]", "value": 8, "unit": "%"}, {"measurement": "%Inh", "setting": "[3]", "value": 31, "unit": "%"}, {"measurement": "%Inh", "setting": "[4]", "value": 39, "unit": "%"}, {"measurement": "%Inh", "setting": "[5]", "value": 0, "unit": "%"}, {"measurement": "%Inh", "setting": "[6]", "value": 7, "unit": "%"}, {"measurement": "%Inh", "setting": "[7]", "value": 8, "unit": "%"}, {"measurement": "%Inh", "setting": "[8]", "value": 0, "unit": "%"}, {"measurement": "%Inh", "setting": "[9]", "value": 0, "unit": "%"}, {"measurement": "%Inh", "setting": "[10]", "value": 99.7, "unit": "%"}]}, {"molecule": "Cc1ccc(C(=O)Nc2ccc(Oc3ccc4nc(NC(=O)C5CC5)cn4c3)c(F)c2)c(=O)n1-c1ccccc1", "values": [{"measurement": "%Inh", "setting": "[1]", "value": 0, "unit": "%"}, {"measurement": "%Inh", "setting": "[2]", "value": 0, "unit": "%"}, {"measurement": "%Inh", "setting": "[3]", "value": 0, "unit": "%"}, {"measurement": "%Inh", "setting": "[4]", "value": 0, "unit": "%"}, {"measurement": "%Inh", "setting": "[5]", "value": 0, "unit": "%"}, {"measurement": "%Inh", "setting": "[6]", "value": 0, "unit": "%"}, {"measurement": "%Inh", "setting": "[7]", "value": 0, "unit": "%"}, {"measurement": "%Inh", "setting": "[8]", "value": 71, "unit": "%"}, {"measurement": "%Inh", "setting": "[9]", "value": 0, "unit": "%"}, {"measurement": "%Inh", "setting": "[10]", "value": 0, "unit": "%"}]}]}
